# SARS PLpro yeast – SARS-CoV PLP inhibition in yeast | Potency, µM (highest dose often 32.9 µM), without a hit: at the highest dose activity, positive = growth rescue, hits mostly activators | hit rate 0.19% among 330,000 | S. cerevisiae expressing SARS-CoV PLpro, growth rescue; calls by dose curve; note: potency is the fitted concentration of half-maximal effect; 0% is about no effect; nearly all actives have a fitted effect of over 55% in size
# FMDV antiviral – blocks foot and mouth disease virus; FMDV antiviral cell-based qHTS; Potency, µM (series often up to 57.9 µM), without a hit: at the top dose activity change, negative = inhibition, most hits filed as inhibitors; hit rate 1.2% among 410,000; AID 1159524; calls by dose curve; tested in HEK293T cells; note: read-out not given here; potency is the fitted concentration of half-maximal effect; % is set by controls: 0 for no effect and ±100 for the full control effect; nearly all actives have a fitted effect of over 45% in size
# LASV entry inh – blocks Lassa virus binding to or entry into cells; Lassa virus pseudotype entry inhibition, cell reporter; Potency, µM (titrated, usually from 37.9 µM), without a hit: top-dose activity change, negative = inhibition, actives largely listed as inhibitors; hit rate 1.2% among 300,000; AID 540256; calls by dose curve; tested in HEK293 cells; note: potency is the fitted concentration of half-maximal effect; % is set by controls: 0 for no effect and ±100 for the full control effect; nearly all actives have a fitted effect of over 50% in size
# MARV entry inh – inhibitors of Marburg virus binding or cell entry; Potency, µM (doses to about 37.8 µM), for the others: at the top dose activity change, negative = inhibition, hits mostly inhibitors; hit rate 1.8% among 300,000; Marburg virus pseudotyped entry inhibition, cell reporter; AID 540276; calls by dose curve; tested in HEK293 cells; note: potency is the fitted concentration of half-maximal effect; % is set by controls: 0 for no effect and ±100 for the full control effect
# HCV inhibitor – HCV inhibition; Huh7.5.1 HCVcc-Cre infection, luciferase reporter, 44 h; Potency, µM (top dose mostly 41.8 µM), for the others: at the top dose activity change, negative = inhibition, most hits filed as inhibitors; hit rate 3.4% among 340,000; AID 651820; active = well fitted inhibition curve with a large enough effect; inconclusive = small, poorly fitted or top-dose-only effect, or another doubt; inactive = no such curve, though single readings can be large or run the other way; note: potency is the fitted concentration of half-maximal effect; % is set by controls: 0 for no effect and ±100 for the full control effect
#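 Luciferase read-out (15 sec integration) after a 15 min room-temperature substrate step quantifies HCVcc-Cre infection. Cells, 1,000 per well, had compound added 4 h post-plating, then virus at ~0.5 moi, and were cultured 44 h.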
# HCMV inh – inhibitors of human cytomegalovirus. HFF cells, HCMV-luciferase reporter, 72 h; active compounds read low. activity change, negative = inhibition, % at 57.5 µM. hit rate 4.5% among 410,000. AID 1259415; in the data active = activity change below about -60%; inconclusive = no clear call, values can overlap the other calls; inactive = above about -39%; note: % is set by controls: 0 for no effect and ±100 for the full control effect
#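 Compounds were evaluated in HFFs infected with an HCMV luciferase reporter virus (MOI 1 PFU/cell). Luciferase in lysates collected 72 h post infection served as the replication measure.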
# An asterisk follows results filed as active; ? = inconclusive; · = no result given; [ ] = remark or other dose. A selection: hits, their analogues and other compounds. The true share with any hit is near 8%.
SMILES,SARS PLpro yeast,FMDV antiviral,LASV entry inh,MARV entry inh,HCV inhibitor,HCMV inh
COC(=O)c1ccccc1NC(=O)c1ccc2c(c1)OCCO2,-6.6%,18.8%,-2.6%,2.4%[46.1 µM],10µM*,44.6
CCOC(=O)c1ccc2c(c1)sc1nc(-c3ccc(OCC)cc3)cn12,·,-2.7%,·,?,·,·
CCn1c(-c2ccc(-c3ccccc3)cc2)c[nH]c1=S,28.9%,1.8%,?,-8.0%,10µM*,-9.3
Cc1ccc(C(=O)OCC(=O)N2CCc3ccccc32)cc1,-3.3%,78.6%,?,-8.6%[46.1 µM],13.6%,-8.5
O=C(NCC1Cc2cccc(-c3cccnc3)c2O1)c1cc(-c2ccccc2)n[nH]1 (centres undefined),·,-12.7%,·,·,·,·
COc1cc(OC)c(NC(=O)C(c2ccccc2)N2Cc3ccccc3C2=O)cc1Cl (centres undefined),·,13.3%,-20.1%[46.1 µM],·,·,?
Cc1cccc(N(CC(=O)NCCSCc2ccc(Cl)cc2)S(C)(=O)=O)c1C,·,0.0%,12.6µM*,?,·,-14.5
COc1ccc(C)cc1NC(=O)CCC(=O)Nc1ccc2nc(N3CCN(C)CC3)cc(C)c2c1,3.8%,-10.0%,-4.0%,?,10µM*,·
COc1ccc2c(c1)c1c(c(=O)n(-c3ccc(OC)c(OC)c3)c(=O)n1Cc1ccccc1C)n2C,·,-9.4%,-11.5%[46.1 µM],·,·,20.2
Cc1cc(O)cc(C)c1C=Cc1cncc(C(=O)OC(C)(C)C)c1,·,·,0.791µM*,·,·,·
COc1ccc(-c2cc(C(F)(F)F)nc(NC3CCCC3)n2)cc1OC,-0.1%,-17.9%,?,?,2.24µM*,25.2
Cc1ccc(Cc2c(C)nc3nc(SCC(=O)NCCC(C)C)nn3c2C)cc1,·,0.0%,19.8%[46.1 µM],-4.2%[46.1 µM],·,-9.6
Cc1cc(C)cc(C(=O)NCCn2cc(C(=O)N3CCSCC3)nn2)c1,·,-2.1%,·,·,·,·
Oc1cc(-c2nc3ccccc3s2)cc2c1OCCN(Cc1cccn1-c1nccs1)C2,·,23.3%,·,·,·,·
COC(=O)C(C)NC(=O)N1CCN(c2nnc(C)c3c(C)n(-c4ccc(Cl)cc4)nc23)CC1 (centres undefined),·,?,-2.7%[46.1 µM],·,·,-2.1
CCC(C)Sc1nc2c(c(=O)[nH]1)C(c1cccs1)C1=C(CCCC1=O)N2 (centres undefined),0.0%,-28.0%,·,·,-1.7%,-92.8*
Cc1nn(C)c(C)c1/C=C(/C(=O)C(C)C)n1cncn1,-0.6%,-20.8%,·,·,-11.4%,17.1
CCCNC(=O)c1nnsc1S(=O)(=O)c1ccc(Cl)cc1,-33.5%,31.6µM*,2.82µM*,?,6.31µM*,-99.1*
CCc1cc2c(=O)n(Cc3ccco3)c(SCc3c(C)noc3C)nc2s1,-10.0%,-20.6%,?,?,10µM*,74.7
COc1cc(-c2noc(-c3ccccc3C(=O)NCc3ccco3)n2)cc(OC)c1OC,-2.0%,?,?,?,11.2µM*,7.9
CCc1noc(C)c1C(=O)NC1CCCc2c1cnn2-c1cc(C)cc(C)c1 (centres undefined),-5.5%,7.4%,·,·,-9.3%,-28.4
Cc1sc2ncnc(NCc3cccnc3)c2c1C,-0.1%,-15.7%,-0.2%[46.1 µM],-16.9%[46.1 µM],?,-61.1*
COC(=O)C1(C)CN(S(=O)(=O)c2ccc(C)cc2)c2cc(OC)ccc2C1=O (centres undefined),-15.7%,?,?,0.6%,5.2%,-39.4
Cc1ccc(/C=C/C(=O)Nc2ccc([N+](=O)[O-])cc2)o1,1.7%,-2.1%,-8.3%,18.1%,-23.7%,16.1
CCOC(=O)c1sc(=S)n(-c2ccccc2Cl)c1C,-2.5%,3.5%,1.3%[46.1 µM],?,-26.3%,-12.2
SMILES,SARS PLpro yeast,FMDV antiviral,LASV entry inh,MARV entry inh,HCV inhibitor,HCMV inh
C/C(=N/N=C/c1ccc(N(C)C)cc1)c1ccccc1,-4.8%,10µM*,?,?,-4.5%,-31.6
O=C(NCc1ccccc1)C1=C[C@@H](c2csc3ccccc23)C[C@@H](OCc2ccc(CO)cc2)O1,-1.6%,2.8%,·,·,?,-97.9*
Cc1ccc(C)c(NC(=O)CCS(=O)(=O)c2cccc3nsnc23)c1,·,5.7%,5.3%[46.1 µM],-13.6%[46.1 µM],·,14.9
CC(CNC(=O)C1CCN(Cc2cc3ccccc3n2Cc2ccccc2)CC1)c1ccccc1 (centres undefined),·,?,?,·,·,-28.4
COc1ccc(CCNC(=O)c2ccc3c(Cl)c4c(nc3c2)CCCC4)c(OC)c1,·,?,-22.3%[46.1 µM],1.2%[46.1 µM],·,-94.1*
CCOC(=O)c1ccccc1N/C=C/C(=O)c1cccs1,-23.2%,14.1%,-2.6%,?,?,53.8
COC(=O)c1cc(OC)c(OC)c(OC)c1NC(=O)c1cc(=O)n(C)c(=O)n1C,·,-16.3%,-17.2%[46.1 µM],21.6%[46.1 µM],·,-23.3
Oc1ccccc1-c1nc(N2CCCC2)c2ccccc2n1,4.3%,4.4%,9.6%,14.6%,?,19.4
COc1ccccc1N/C=C/c1onc(C)c1[N+](=O)[O-],-3.6%,?,·,·,-0.4%,-5.4
CCN(CC)CCOC(=O)c1ccc(NC(=O)C(C)NC(=O)C23CC4CC(CC(C4)C2)C3)cc1 (centres undefined),14.4%,6.9%,-4.1%,-13.8%,25.0%,-63.6*
O=S(=O)(c1ccc(OCC(O)CN2CCN(c3ccccc3O)CC2)cc1)N1CCOCC1 (centres undefined),-3.1%,·,?,-19.8%,-29.2%,-35.6
COc1ccc(CNC(=O)C(c2ccc(C)cc2)N(Cc2cccs2)C(=O)c2ccc3c(c2)OCCO3)cc1 (centres undefined),0.0%,?,?,11.6µM*,11.2µM*,?
CCCCCC(=O)NC(=S)Nc1ccc(N2CCOCC2)cc1,12.6µM*,20.5%,1.1%,25.2%,5.4%,-27.3
Cc1cccc(CSc2cn(CC(=O)N3CCCCC3)c3ccccc23)c1,·,23.8%,?,·,·,69.6
Cc1oc(-c2ccc(Cl)cc2)nc1CN1CCCC(C(=O)NCc2cccnc2)C1 (centres undefined),3.2%,?,-24.8%,-23.7%,1µM*,-84.1*
O=c1c2ccccc2c(C=Nc2cccc(O)c2)c(O)n1-c1ccc2c(c1)OCO2,-5.9%,-33.1%,-17.2%,-13.3%,-22.9%,-86.1*
Cc1ccc(Nc2cc(C)nc3c(C)cccc23)cc1,-1.2%,-13.0%,3.2%[46.1 µM],10µM*,?,-34.2
COc1ccc(-n2cc(CNC3CCC(O)CC3)c(-c3cccc(F)c3)n2)cc1 (centres undefined),-0.2%,-13.5%,-17.3%,17.8µM*,-8.5%,-27.4
CNCc1c(OCc2ccccc2F)ccc2ccccc12,-0.3%,-19.7%,?,?,8.91µM*,?
CCC(CC)C(=O)c1c[nH]c(C(=O)NCc2ccccc2OC)c1,0.7%,39.8µM*,·,·,-21.0%,2.3
CCN1CCN(Cc2ccc(NC(=O)c3ccc(C)c(NC(=O)c4cc(-c5ccc(Br)cc5)n[nH]4)c3)cc2C(F)(F)F)CC1,-0.4%,-29.8%,·,·,?,?
